Screening data from PubChem.
aSyn UTR act – Activators via SNCA 5'UTR binding, MLPCN; alpha-synuclein 5'UTR reporter, activators screen; activity score, % (tested at 7.5 µM), hits read low; hit rate 7.1% among 300,000; AID 1814; in the data active means activity score below about -60%
* hit, by the source's call. A selection follows.

SMILES | aSyn UTR act
COc1cc(OC)c(C(=O)/C=C/c2ccccc2)c(O)c1O | -92*
CCC(Sc1nc2n[nH]c(C)c2c(=N)n1-c1cccc(Cl)c1C)C(=O)N(CC)CC (stereo not drawn) | 51
CC1(C)CC(=O)/C(=N/Nc2ccc(Cl)cc2)CO1 | -230*
COC(=O)c1ccc(C)c(NC(=O)CN(c2cc(OC)ccc2OC)S(C)(=O)=O)c1 | -88*
Cc1ccc(N2C(=O)c3ccccc3NC2C(C)Cc2ccc3c(c2)OCO3)cc1 (stereo not drawn) | -68*
Cc1ccc(-c2cnc(-c3ccncc3)o2)cc1 | -157*
Cc1ccc(C)c(/C=N/Nc2nc3ccccc3c(=O)n2O)c1 | -85*
COc1ccc(NC(=O)c2cc3ccccc3o2)cc1OC | -150*
COC(=O)c1ccc(NC(=S)Nc2ccccn2)cc1 | -171*
CC1=C(CC(=O)c2ccccc2)C(=O)c2ccccc2C1=O | -79*
[O-][n+]1onc2c1CCc1c-2nn(-c2ccccc2Cl)[n+]1[O-] | -155*
COc1ccccc1C1=NC(c2ccc(C)cc2)N=C1C (stereo not drawn) | -78*
CC(C)c1cc(C(=O)NNC(=S)NC2CCCCC2)cs1 | -86*
C=CCNC(=S)N/N=C(\C)c1ccccn1 | 86
CSc1ccc(CNc2ccc(C)cc2)cc1 | -149*
COc1ccc(C2c3ccc4ccccc4c3Oc3ncn(CCCN(C)C)c(=N)c32)cc1 (stereo not drawn) | 90
Cc1cccc(NC(=O)c2ccc3nccnc3c2)n1 | -76*
COc1ccc(-c2cc3ccccc3oc2=O)cc1 | -71*
CC(=O)c1sc(NC(=O)c2ccc(F)c(F)c2)nc1C | -159*
Cc1cc(-c2nnc(SCC(=O)Nc3ccccn3)o2)no1 | -72*
CCC(C)c1ccc(NC(=O)C2CC2)cc1 (stereo not drawn) | -73*
O=C(NNC(=S)Nc1cccc(Cl)c1)c1ccccc1 | -104*
COc1ccc(-c2cc(C(=O)Nc3cc(Br)ccc3O)no2)cc1 | -107*
Cc1ccccc1NC(=O)c1cnc2ccccn2c1=O | 62
O=C(Nc1nc2ccc(F)cc2s1)C1=NN(c2ccccc2)C(=O)CC1 | -97*
SMILES | aSyn UTR act
CC1(c2ccncc2)Nc2ccccc2-c2nc3ccccc3n21 (stereo not drawn) | -66*
Cn1ccsc1=NC(=O)c1cccc(C#N)c1 | -86*
c1ccc(-c2nnc(-c3ccccn3)nc2NC2CCCCC2)cc1 | 101
COc1ccccc1-c1noc(-c2cccs2)n1 | -236*
Cc1c(C(=O)Nc2nc3ccccc3[nH]2)oc2ccccc12 | -258*
O=C(CCOc1ccccc1F)N1CCN(c2ccccc2O)CC1 | -75*
Oc1ccccc1-c1cc(-c2ccccc2)no1 | -133*
CCOC(=O)N1N=C(c2ccccc2)CC1(O)C(F)(F)F (stereo not drawn) | -75*
Cc1cc(NC(=O)c2ccccc2F)ncc1NC(=O)c1cccs1 | -63*
O=[N+]([O-])c1ccc(O)c(C=Nc2ccc3nc(-c4ccccc4)[nH]c3c2)c1 | -166*
Cc1cccc(Oc2cc([N+](=O)[O-])cc3c2C(=O)Nc2ccccc2O3)c1 | -68*
Cc1cc(OCCN2CCOCC2)ccc1[N+](=O)[O-] | -80*
O=c1sc2ccccc2n1COc1ccc(Cl)cc1 | -90*
COc1ccc(-n2nc(C(=O)NCC(=O)N3CCN(c4ccccc4)CC3)c3ccccc3c2=O)c(OC)c1 | -78*
O=C(NC(=S)NCC1CCCO1)c1ccc(Cl)cc1 (stereo not drawn) | -106*
Cc1ccc(C(=O)Nc2ncc(Cc3ccc(SC(F)F)cc3)s2)cc1 | -163*
CCCc1nc2oc3ccccc3c(=O)c2c(=O)n1-c1ccc(C)cc1 | -84*
CCN(CC)CCNC(=O)c1ccc2c(=O)n(CCc3ccccc3)c(=O)[nH]c2c1 | -109*
CCc1ccc2c(c1)[C@]1(C(=O)N2)[C@@H]2C(=O)N(Cc3ccccc3)C(=O)[C@@H]2[C@@H]2CCCN21 | -78*
CC(C)Oc1ccccc1C1Nc2ccccc2C(=O)N1c1ccc2c(c1)OCCO2 (stereo not drawn) | 68
Clc1ccccc1CSc1nnc(-c2ccncc2)o1 | -127*
Nc1nonc1C(=O)N/N=C/c1ccc(-c2cccc(C(=O)O)c2)o1 | -63*
CN(C)c1ccc(N=Nc2cccc3ccoc23)cc1 | -136*
CSc1ccccc1C(=O)NCCSc1ccccc1 | -66*
COC(=O)Nc1nc2c(s1)CCCC2 | -87*
SMILES | aSyn UTR act
COc1ccc(C)cc1Nc1c2c(nc3ccccc13)CCC2 | 68
COC(c1ccccc1)c1nnc(CCC(=O)N(C)Cc2cccc(-n3cccn3)c2)o1 (stereo not drawn) | -72*
CCc1n[nH]c(=S)n1/N=C/c1c(C)nn(-c2ccccc2)c1Cl | 106
CCN(CC)C(=O)CSC(=Nc1ccccc1F)NC#N | -109*
CC(=O)Oc1ccc(C)cc1-n1nc2ccccc2n1 | -212*
CCOc1ccc(-c2nnc(-c3ccc(OC)cc3)o2)cc1 | -76*
O=C(Nc1ccc2c(c1)OCO2)N1CCCC1 | -88*
Cc1ccc(C(=O)OCC(=O)c2cc(C)n(CC3CCCO3)c2C)cc1 (stereo not drawn) | -161*
COc1ccc2oc(C(=O)NC(C)(C)C)c(C)c2c1 | -138*
Cc1ccccc1NCC(=O)N/N=C/C(Br)=C/c1ccccc1 | -66*
Cc1ccc(Oc2ccc(/C=N/O)cn2)cc1 | -83*
C/C(=N\N=C(/N)c1nonc1N)c1ccc2c(c1)OCO2 | -110*
CCC1CCc2c(sc(NC(=O)c3cnccn3)c2C(N)=O)C1 (stereo not drawn) | -86*
CSc1ccccc1OCc1cc(C(=O)N(C)CC2COCCO2)no1 (stereo not drawn) | -83*
Cc1nc2cc(-c3ccccc3)ccc2o1 | -67*
C=CCn1cccc(/C=C/C(=O)c2ccc(C(C)(C)C)cc2)c1=S | -74*
O=C(c1cnn(-c2ccccc2)c1)c1ccccc1O | -106*
CCc1ccc(C(=O)Nc2nc3ccccc3[nH]2)cc1 | 88
Nc1ccc2nc(-c3ccc(N)c(Cl)c3)[nH]c2c1 | -115*
CC(C)(C)c1ccc(C(=O)N2CCCCCC2=O)cc1 | 91
C#CC(C)(C)NC(=O)c1ccc(-c2ccccc2F)cc1 | -89*
Cc1ccc(NC2(C#N)C(=O)Nc3ccccc32)cc1C (stereo not drawn) | -89*
Cc1ccc(NC(=O)n2ncc3c(C)cccc32)cc1F | -71*
CC(C)C(=O)Nc1ccc(NC(=O)c2ccccc2Cl)nc1 | -115*
CNS(=O)(=O)c1ccc(NC(=O)Nc2cccc(F)c2)cc1 | -89*
SMILES | aSyn UTR act
Cn1nc(-c2ccc(Cl)cc2)c2cc(C(=O)NCCN3CCOCC3)sc21 | -107*
Cc1cccc(C(=O)O/N=C(\N)c2ccccn2)c1 | 70
COc1ccc(-c2nc(-c3ccccc3OC)no2)cc1OC | -231*
CCCCn1cnc2c([nH]c3cc(OC)ccc32)c1=O | -129*
Oc1ccc(-c2csc(-c3ccccc3)n2)cc1O | -224*
CCOC(=O)c1sc(Nc2ccccc2)nc1C | -96*
CC1CCN(C(=O)c2cc(-c3ccccc3O)on2)CC1 | -82*
COc1cc(/C=N/N=C(\N)c2nonc2N)ccc1O | -78*
COC(=O)c1nc(NC(=S)NC(=O)c2cccs2)sc1C | -80*
CSC1=NC(=O)/C(=C/c2ccc(SC)cc2)S1 | -81*
CC(=O)COC(=O)c1ccc2noc(-c3ccccc3)c2c1 | -78*
C/C(=N\Nc1cccc2cccnc12)c1ccccc1O | -204*
COc1ccc(C(=O)/C=C/Sc2nc3ccccc3o2)cc1 | -169*
Nn1c(-c2ccccn2)nnc1-c1ccccn1 | -96*
